PubChem BioAssay (NCATS)
Records with an inconclusive call do not appear. The source made the active and inactive calls. Calls follow the shape of the dose curve; as a rule, active = well fitted curve in the direction sought with a large enough effect; inconclusive = small, poorly fitted or top-dose-only effect, or another doubt; inactive = no such curve, though single readings can be large; an effect the other way counts as inactive or inconclusive.

Columns and labels:
[1] = qHTS to identify inhibitors of the type 1 interferon - major histocompatibility complex class I in skeletal muscle: primary screen against the NCATS LOPAC collection (AID 1347405);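 also: lytic HiBiT luminescence reporting HLA-B protein level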; also: potency is read from the fitted curve at half-maximal effect
Outline: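 CRISPR-engineered immortalized human myoblasts (C25cl48) with HiBiT fused to endogenous HLA-B*08:01, stimulated with 4 ng/ml IFN-beta. LOPAC compounds tested as a 7-point 1:4.3 titration (top 46 uM final), 24 h at 37 C; lytic HiBiT luminescence read.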

[2] = Validation qHTS assay for inhibitors of Activation Induced Cytidine Deaminase (AID): UDG Counterscreen signal (AID 1347427)
Outline: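 Counterscreen read of UDG activity (2 U/mL, 4/3x) in the FRET deamination format with AID (1 uM, 4/3x), DJC20/DJC23 substrates (250 nM, 4x), 4 h at room temperature. NaOH stop, fluorescence at 560 ex/665 em.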

[3] = target: Single-stranded DNA cytosine deaminase (Homo sapiens) (UniProt Q9GZX7); experiment: Validation qHTS assay for inhibitors of Activation Induced Cytidine Deaminase (AID): AID signal (AID 1347429); also: potency is read from the fitted curve at half-maximal effect
Outline: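 FRET deamination assay: 1 uM AID (4/3x stock) with UDG, compound up to 114 uM, then 250 nM DJC20/DJC23 substrate (4x stock) for 4 hr at room temperature. NaOH added, 30 min; fluorescence read 540/590 nm.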

[4] = qHTS for inhibitors of adenylyl cyclases using a fission yeast platform: a pilot screen against the NCATS LOPAC library (AID 1347410)
Outline: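 S. pombe CHP2027 (AC9-GNAS-PDE4D2) carrying a PKA-repressed fbp1-GFP reporter was exposed to LOPAC compounds (final up to 57 µM) for 18 h at 30C in the dark, in EMM with histidine, lysine and uracil; GFP gain-of-signal read by laser scanning cytometry.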

Measured: Potency

Chain of Single-stranded DNA cytosine deaminase (Homo sapiens) (Q9GZX7 whole entry, looked up): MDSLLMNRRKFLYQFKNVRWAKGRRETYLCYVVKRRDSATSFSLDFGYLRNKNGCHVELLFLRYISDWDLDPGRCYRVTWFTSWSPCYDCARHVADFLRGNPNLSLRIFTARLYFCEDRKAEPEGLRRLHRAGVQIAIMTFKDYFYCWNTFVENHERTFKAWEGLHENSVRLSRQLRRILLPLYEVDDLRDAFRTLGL

O=[N+]([O-])/C=C/c1ccc2c(c1)OCO2
active: [1] 7.08 µM
inactive: [2] | [3]

C[N+](C)(C)CC#CCOC(=O)Nc1cccc(Cl)c1
inactive: all assays above

C[C@H](N)CN1CCc2ccc(Br)cc21
inactive: all assays above

C[N+]1(C)CCOC(O)(c2ccc(-c3ccc(C4(O)C[N+](C)(C)CCO4)cc3)cc2)C1 (stereo unspecified)
inactive: [1] | [2]

O=C1C=CC(=O)C=C1
inactive: [1] | [2] | [3]

CCOC(=O)c1ncn2c1[C@@H]1CCCN1C(=O)c1cc(OC)ccc1-2
inactive: [1] | [2] | [3]

CC(N)c1cccc(Cl)c1Cl (stereo unspecified)
inactive: all assays above

CC12NC(Cc3ccccc31)c1ccccc12 (stereo unspecified)
inactive: all assays above

Clc1ccc(N2CC3CCC(C2)N3)nn1
inactive: all assays above

c1ccc2cc(CC3=NCCN3)ccc2c1
inactive: all assays above

N[C@@]1(C(=O)O)CC[C@@H](C(=O)O)C1
inactive: all assays above

CP(=O)(O)C1=CCNCC1
inactive: all assays above

CN(C(=O)Cc1ccc(Cl)c(Cl)c1)C(CN1CCCC1)c1cccc(OCC(=O)O)c1 (stereo unspecified)
inactive: all assays above

COc1ccc2[nH]c3c(c2c1)CCNC3
inactive: all assays above

C=CCN1C[C@@H](C)N([C@H](c2ccc(C(=O)N(CC)CC)cc2)c2cccc(OC)c2)C[C@@H]1C
inactive: all assays above

C[N+]1(C)C2CCC1CC(OC(=O)c1c[nH]c3ccccc13)C2 (stereo unspecified)
inactive: all assays above

CO[C@H]1CC=C2CCN3CCC4=C(CC(=O)OC4)[C@]23C1
inactive: all assays above

NNC(N)=O
inactive: all assays above

CCCC[N+]1(C)C2CC(OC(=O)[C@H](CO)c3ccccc3)CC1C1OC12 (stereo partly specified)
inactive: all assays above

CCCN1CCc2cc(O)cc3c2[C@H]1Cc1ccc(O)c(O)c1-3
inactive: all assays above

CC(C)(O)[C@@H]1C2OC(=O)[C@@H]1[C@]1(O)C[C@H]3O[C@]34C(=O)O[C@H]2[C@]14C (tested in a mixture with another compound)
inactive: all assays above

CCCN(CCC)CCc1ccc(O)c(O)c1
inactive: all assays above

NC(CCCCCP(=O)(O)O)C(=O)O (stereo unspecified)
inactive: all assays above

CN1CCc2cccc(Cl)c2CC1
inactive: all assays above

CC1(C(=O)O)C2CCC(O2)C1(C)C(=O)O (stereo unspecified)
active: [1] 12.6 µM
inactive: all other assays above

C[C@H](N)Cc1cccc(C(F)(F)F)c1
inactive: all assays above

CC(N)[C@H](O)c1ccc(O)c(O)c1 (stereo partly specified)
inactive: all assays above

CCCN(CCC)C1Cc2cc(OC)c(OC)cc2C1
inactive: all assays above

CCNC(=O)[C@H]1O[C@@H](n2cnc3c(N)ncnc32)[C@H](O)[C@@H]1O
inactive: all assays above

CC(C)(C)c1o[nH]c(=O)c1CC(N)C(=O)O (stereo unspecified)
inactive: all assays above

CCn1cnc2c(Nc3cccc(Cl)c3)nc(N[C@@H]3CCCC[C@@H]3N)nc21
active: [1] 2.51 µM
inactive: all other assays above

CNc1ccc2oc(C[C@H]3O[C@@]4(CC[C@H]3C)O[C@H]([C@H](C)C(=O)c3ccc[nH]3)[C@H](C)C[C@H]4C)nc2c1C(=O)O
active: [1] 3.98 µM
inactive: all other assays above

CN1CC[C@@]2(C)c3cc(OC(=O)Nc4ccccc4)ccc3N(C)[C@@H]12
inactive: all assays above

CN1CC[C@@]2(C)c3cc(O)ccc3N(C)C12 (stereo partly specified)
inactive: [1] | [4]
active: [3] 12.6 µM

NCCc1ccc(S(=O)(=O)F)cc1
inactive: all assays above

CCCN(CCC)[C@H]1CCc2c(F)ccc(O)c2C1
inactive: all assays above

NCC(CP(=O)(O)O)c1ccc(Cl)cc1 (stereo unspecified)
inactive: all assays above

NC(N)=Nc1ccc2[nH]c3c(c2c1)C[C@@]1(O)[C@H]2Cc4ccc(O)c5c4[C@@]1(CCN2CC1CC1)[C@H]3O5
inactive: [1] | [2]
active: [3] 79.4 µM

N#C/C(=C/c1ccc(O)c(O)c1)C(N)=S
inactive: [1] | [2] | [3]

COc1ccc2c(c1)C13CCCCC1C(C2)N(C)CC3 (stereo unspecified)
inactive: [1] | [2] | [3]
